A number with no mark means an inactive call.
The targets below were run with ClCC(=O)NC1(CCCC1)C#N (assay: log2 ratio of Biotin-Ahx-Ub-VS probe labelling (compound/DMSO); higher = less target engagement, active = hit call of the paper (q ≤ 0.05, log2 ratio ≤ -1)). Settings: compound concentration: 50uM; treatment time: 3 h.
Method: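 Round 2 competitive ABPP in HEK293T lysate. Compounds were tested at 50 and 200 µM for 3 h, followed by Biotin-Ahx-Ub-VS enrichment and diaPASEF LC-MS/MS. Values are the average log2 ratio (compound/DMSO) from an unpaired t-test (n=3 treated, n=26 DMSO).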

Sequence of UniProt O94966 (O94966 whole entry): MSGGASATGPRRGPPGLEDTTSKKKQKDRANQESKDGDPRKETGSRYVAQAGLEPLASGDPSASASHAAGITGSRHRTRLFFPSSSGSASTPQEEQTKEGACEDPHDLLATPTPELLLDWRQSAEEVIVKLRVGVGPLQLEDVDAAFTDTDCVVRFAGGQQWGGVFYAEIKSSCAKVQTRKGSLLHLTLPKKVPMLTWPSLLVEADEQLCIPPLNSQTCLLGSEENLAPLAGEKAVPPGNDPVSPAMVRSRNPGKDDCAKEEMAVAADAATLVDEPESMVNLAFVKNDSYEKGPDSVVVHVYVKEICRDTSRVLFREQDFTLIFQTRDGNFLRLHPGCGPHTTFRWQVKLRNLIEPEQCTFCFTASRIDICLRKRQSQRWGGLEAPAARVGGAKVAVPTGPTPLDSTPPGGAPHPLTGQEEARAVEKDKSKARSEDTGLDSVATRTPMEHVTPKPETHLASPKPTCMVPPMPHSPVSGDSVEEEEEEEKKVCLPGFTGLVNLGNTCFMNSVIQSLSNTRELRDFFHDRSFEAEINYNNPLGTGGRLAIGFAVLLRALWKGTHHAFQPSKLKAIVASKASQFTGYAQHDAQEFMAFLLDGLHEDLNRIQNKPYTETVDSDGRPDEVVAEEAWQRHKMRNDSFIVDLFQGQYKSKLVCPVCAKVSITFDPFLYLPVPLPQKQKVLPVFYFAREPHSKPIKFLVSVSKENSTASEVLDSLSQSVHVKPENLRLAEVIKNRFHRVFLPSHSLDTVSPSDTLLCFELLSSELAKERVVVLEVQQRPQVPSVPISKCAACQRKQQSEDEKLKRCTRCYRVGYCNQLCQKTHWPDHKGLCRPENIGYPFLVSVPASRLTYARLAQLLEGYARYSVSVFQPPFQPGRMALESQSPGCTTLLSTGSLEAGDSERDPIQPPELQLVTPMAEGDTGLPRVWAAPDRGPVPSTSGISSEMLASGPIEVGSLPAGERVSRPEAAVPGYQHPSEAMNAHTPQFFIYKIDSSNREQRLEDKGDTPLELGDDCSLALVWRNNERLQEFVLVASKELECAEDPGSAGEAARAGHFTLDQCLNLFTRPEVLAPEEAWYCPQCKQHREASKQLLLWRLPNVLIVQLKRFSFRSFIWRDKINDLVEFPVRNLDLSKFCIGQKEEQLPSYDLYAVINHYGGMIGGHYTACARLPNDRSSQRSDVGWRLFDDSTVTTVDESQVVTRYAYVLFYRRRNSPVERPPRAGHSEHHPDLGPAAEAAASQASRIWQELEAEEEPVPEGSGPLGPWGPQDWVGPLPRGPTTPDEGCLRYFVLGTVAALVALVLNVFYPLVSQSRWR
Sequence of UniProt Q9NP73 (Q9NP73 whole entry): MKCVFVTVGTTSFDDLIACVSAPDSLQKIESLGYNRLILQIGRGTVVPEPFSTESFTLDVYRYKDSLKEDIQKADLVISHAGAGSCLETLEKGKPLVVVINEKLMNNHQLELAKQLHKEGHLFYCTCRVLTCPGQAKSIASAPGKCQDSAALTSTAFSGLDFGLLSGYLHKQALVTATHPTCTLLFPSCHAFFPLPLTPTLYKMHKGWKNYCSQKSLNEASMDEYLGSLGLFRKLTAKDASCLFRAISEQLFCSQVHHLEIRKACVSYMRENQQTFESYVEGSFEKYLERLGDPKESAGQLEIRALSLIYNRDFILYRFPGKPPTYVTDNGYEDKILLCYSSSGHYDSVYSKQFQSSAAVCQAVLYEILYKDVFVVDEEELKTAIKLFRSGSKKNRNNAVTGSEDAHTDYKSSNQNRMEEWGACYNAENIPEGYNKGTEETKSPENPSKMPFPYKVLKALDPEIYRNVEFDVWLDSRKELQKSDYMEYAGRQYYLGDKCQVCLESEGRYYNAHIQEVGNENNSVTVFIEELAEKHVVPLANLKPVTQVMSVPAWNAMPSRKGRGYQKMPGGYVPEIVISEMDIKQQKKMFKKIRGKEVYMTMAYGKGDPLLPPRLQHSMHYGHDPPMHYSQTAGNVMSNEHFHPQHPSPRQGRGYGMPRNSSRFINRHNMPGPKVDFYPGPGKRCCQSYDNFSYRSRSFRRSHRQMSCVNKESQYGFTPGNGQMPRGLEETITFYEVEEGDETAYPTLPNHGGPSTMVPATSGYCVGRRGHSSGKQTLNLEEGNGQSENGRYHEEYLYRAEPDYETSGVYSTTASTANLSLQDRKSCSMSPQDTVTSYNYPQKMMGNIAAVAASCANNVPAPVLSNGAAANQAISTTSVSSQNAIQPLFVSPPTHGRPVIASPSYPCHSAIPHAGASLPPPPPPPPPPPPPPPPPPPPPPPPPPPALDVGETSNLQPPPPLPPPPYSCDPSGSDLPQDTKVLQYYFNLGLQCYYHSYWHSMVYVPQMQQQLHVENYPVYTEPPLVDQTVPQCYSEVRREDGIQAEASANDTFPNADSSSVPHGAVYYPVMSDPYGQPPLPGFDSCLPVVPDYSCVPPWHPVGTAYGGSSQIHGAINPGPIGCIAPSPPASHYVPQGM
Sequence of UniProt Q5T2D3 (Q5T2D3 whole entry): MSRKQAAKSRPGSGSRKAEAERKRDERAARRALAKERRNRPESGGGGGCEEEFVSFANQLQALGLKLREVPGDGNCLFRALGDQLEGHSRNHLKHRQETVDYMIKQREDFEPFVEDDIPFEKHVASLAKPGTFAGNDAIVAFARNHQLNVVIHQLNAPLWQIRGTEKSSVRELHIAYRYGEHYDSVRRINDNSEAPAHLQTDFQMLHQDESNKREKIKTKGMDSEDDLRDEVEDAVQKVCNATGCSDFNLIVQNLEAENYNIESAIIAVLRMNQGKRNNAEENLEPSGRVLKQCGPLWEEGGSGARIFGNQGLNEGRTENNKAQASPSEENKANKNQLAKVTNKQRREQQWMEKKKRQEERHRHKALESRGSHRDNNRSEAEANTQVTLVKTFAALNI
Sequence of UniProt Q96FW1 (Q96FW1 whole entry): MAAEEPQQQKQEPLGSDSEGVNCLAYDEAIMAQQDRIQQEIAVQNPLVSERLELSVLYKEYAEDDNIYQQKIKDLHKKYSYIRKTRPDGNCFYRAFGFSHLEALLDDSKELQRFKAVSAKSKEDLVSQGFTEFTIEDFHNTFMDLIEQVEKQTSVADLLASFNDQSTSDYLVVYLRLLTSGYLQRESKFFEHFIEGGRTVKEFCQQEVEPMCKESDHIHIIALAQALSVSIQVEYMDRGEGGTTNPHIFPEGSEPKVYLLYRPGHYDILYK
Sequence of UniProt Q9Y4E8 (Q9Y4E8 whole entry): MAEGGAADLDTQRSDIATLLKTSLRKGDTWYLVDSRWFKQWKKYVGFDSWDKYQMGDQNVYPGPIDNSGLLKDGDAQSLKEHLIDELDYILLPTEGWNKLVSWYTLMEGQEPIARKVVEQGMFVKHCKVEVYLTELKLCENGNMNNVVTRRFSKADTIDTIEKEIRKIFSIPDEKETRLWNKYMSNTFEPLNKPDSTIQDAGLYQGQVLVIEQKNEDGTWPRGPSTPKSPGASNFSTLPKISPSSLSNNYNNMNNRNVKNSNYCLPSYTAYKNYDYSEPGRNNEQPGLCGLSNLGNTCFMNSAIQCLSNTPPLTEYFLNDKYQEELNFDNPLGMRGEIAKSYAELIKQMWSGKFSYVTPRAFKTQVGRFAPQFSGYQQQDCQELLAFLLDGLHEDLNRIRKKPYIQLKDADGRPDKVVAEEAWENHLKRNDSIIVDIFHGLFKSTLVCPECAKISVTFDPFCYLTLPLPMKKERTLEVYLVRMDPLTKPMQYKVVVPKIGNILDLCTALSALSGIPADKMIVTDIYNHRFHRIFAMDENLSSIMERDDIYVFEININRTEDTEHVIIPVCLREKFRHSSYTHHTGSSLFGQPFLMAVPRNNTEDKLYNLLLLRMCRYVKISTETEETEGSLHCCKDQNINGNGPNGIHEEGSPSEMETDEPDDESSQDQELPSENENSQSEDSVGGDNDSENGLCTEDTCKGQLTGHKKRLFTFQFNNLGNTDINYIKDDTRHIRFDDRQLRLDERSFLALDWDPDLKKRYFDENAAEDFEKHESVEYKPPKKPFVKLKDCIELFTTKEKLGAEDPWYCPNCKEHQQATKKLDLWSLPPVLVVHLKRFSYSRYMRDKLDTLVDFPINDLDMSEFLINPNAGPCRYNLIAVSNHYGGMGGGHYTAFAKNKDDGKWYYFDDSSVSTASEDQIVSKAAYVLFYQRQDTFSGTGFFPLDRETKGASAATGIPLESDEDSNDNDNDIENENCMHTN
Sequence of UniProt Q14694 (Q14694 whole entry): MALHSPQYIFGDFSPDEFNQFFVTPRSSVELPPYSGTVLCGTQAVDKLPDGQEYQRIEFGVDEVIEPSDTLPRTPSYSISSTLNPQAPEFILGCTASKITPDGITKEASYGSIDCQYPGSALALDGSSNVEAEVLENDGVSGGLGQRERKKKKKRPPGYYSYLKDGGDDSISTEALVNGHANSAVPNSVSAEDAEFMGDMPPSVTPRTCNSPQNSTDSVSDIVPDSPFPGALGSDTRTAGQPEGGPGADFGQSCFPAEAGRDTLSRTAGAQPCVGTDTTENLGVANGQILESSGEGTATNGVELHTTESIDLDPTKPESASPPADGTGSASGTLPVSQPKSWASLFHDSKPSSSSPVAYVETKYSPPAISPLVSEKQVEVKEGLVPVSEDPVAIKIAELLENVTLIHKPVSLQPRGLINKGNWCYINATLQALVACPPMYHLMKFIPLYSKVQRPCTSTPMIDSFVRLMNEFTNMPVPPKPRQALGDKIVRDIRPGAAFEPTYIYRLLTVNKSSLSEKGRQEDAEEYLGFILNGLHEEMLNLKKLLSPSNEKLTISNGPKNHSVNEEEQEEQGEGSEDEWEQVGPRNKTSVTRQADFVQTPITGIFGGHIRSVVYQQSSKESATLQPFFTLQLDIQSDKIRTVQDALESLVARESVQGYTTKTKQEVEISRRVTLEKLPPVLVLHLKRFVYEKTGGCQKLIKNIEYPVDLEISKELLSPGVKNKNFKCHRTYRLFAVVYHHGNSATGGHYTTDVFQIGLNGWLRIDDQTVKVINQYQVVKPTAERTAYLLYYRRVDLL

Row | Target | log2 ratio of Biotin-Ahx-Ub-VS probe labelling
1 | YOD1 (UniProt Q5VVQ6) | -0.0389
2 | ALG13 (UniProt Q9NP73) | -0.154
3 | USP10 (UniProt Q14694) | -0.0318
4 | USP24 (UniProt Q9UPU5) | -0.0634
5 | USP19 (UniProt O94966) | -0.227
6 | OTUB1 (UniProt Q96FW1) | -0.00568
7 | UniProt Q5T2D3 | -0.0676
8 | USP34 (UniProt Q70CQ2) | -0.504
9 | USP15 (UniProt Q9Y4E8) | -0.194

Same assay, conditions: compound concentration: 200uM; treatment time: 3 h

Row | Target | log2 ratio of Biotin-Ahx-Ub-VS probe labelling
10 | YOD1 (UniProt Q5VVQ6) | 0.0083
11 | ALG13 (UniProt Q9NP73) | 0.381
12 | USP10 (UniProt Q14694) | -0.0398
13 | USP24 (UniProt Q9UPU5) | -0.175
14 | USP19 (UniProt O94966) | -0.0992
15 | OTUB1 (UniProt Q96FW1) | 0.00171
16 | UniProt Q5T2D3 | -0.0477
17 | USP34 (UniProt Q70CQ2) | -0.364
18 | USP15 (UniProt Q9Y4E8) | -0.0271

From the supplement of paper PMC11732987, “Enantioselective OTUD7B fragment discovery through chemoproteomics screening and high-throughput optimisation” (Communications Chemistry, 2025)
